From PubChem BioAssay (Tox21)
Results filed as inconclusive are left out. Active and inactive are the calls of the source. Unless noted, calls come from the whole dose curve; as a rule, active = well fitted curve in the direction sought with a large enough effect in the repeat runs; inconclusive = weak or mixed curves; inactive = no such curve, though single readings can be large; an effect the other way counts as inactive or inconclusive.

Assays:
[1] = qHTS RealTime-Glo MT Cell Viability Assay in HepG2 cells - 32 hour (AID 1224877); note: nearly all actives have a fitted effect of over 55% in size
How it was run: (§1)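 Cells + NanoLuc/prosubstrate dispensed (600 cells/well) → 5 h at 37 C/5% CO2 → compounds in DMSO transferred → 40 h incubation at 37 C, luminescence read at 0, 8, 16, 24, 32, 40 h.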

[2] = A CellTox Green Cytotoxicity Assay to monitor cytotoxicity in HepG2 cells - 24 hour (AID 1224878); note: nearly all actives have a fitted effect of over 45% in size; note: potency is the fitted concentration of half-maximal effect
How it was run: (§2)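 Fluorescent DNA-binding dye, 600 HepG2 cells/well, 5 h preincubation then compound in DMSO; same plates read at 0–40 h, 37 C.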

[3] = qHTS RealTime-Glo MT Cell Viability Assay in HEK293 cells - 0 hour (AID 1224880); note: top concentration of the series differs between compounds; nearly all actives have a fitted effect of over 45% in size
How it was run: (§3)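 Measured as luminescence from the same continuously cultured HEK293 wells at successive time points (0, 8, 16, 24, 32, 40 h) after compound addition. Reagent present from seeding; dosing at 5 h; incubation 37 C.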

[4] = A CellTox Green Cytotoxicity Assay to monitor cytotoxicity in HEK293 cells - 32 hour (AID 1224881); note: nearly all actives have a fitted effect of over 40% in size
How it was run: (§4)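 Homogeneous no-lysis format: HEK293 cell suspension mixed with CellTox Green reagent, seeded, incubated 5 h at 37 C/5% CO2, then dosed by pintool with compound in DMSO.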

[5] = A CellTox Green Cytotoxicity Assay to monitor cytotoxicity in HepG2 cells - 0 hour (AID 1224882); note: nearly all actives have a fitted effect of over 35% in size
How it was run: as §2

[6] = A CellTox Green Cytotoxicity Assay to monitor cytotoxicity in HEK293 cells - 8 hour (AID 1224884); note: nearly all actives have a fitted effect of over 35% in size
How it was run: as §4

[7] = qHTS RealTime-Glo MT Cell Viability Assay in HepG2 cells - 16 hour (AID 1224885); note: nearly all actives have a fitted effect of over 50% in size
How it was run: as §1

[8] = qHTS RealTime-Glo MT Cell Viability Assay in HEK293 cells - 24 hour (AID 1224886); note: top concentration of the series differs between compounds; nearly all actives have a fitted effect of over 50% in size
How it was run: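 Tox21 10K qHTS, HEK293, 600 cells/well, RealTime-Glo reagent co-dispensed with cells; 5 h preincubation, compound by pintool, 37 C, luminescence at 0–40 h.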

[9] = qHTS RealTime-Glo MT Cell Viability Assay in HEK293 cells - 8 hour (AID 1224887); note: top concentration of the series differs between compounds; nearly all actives have a fitted effect of over 50% in size
How it was run: as §3

[10] = A CellTox Green Cytotoxicity Assay to monitor cytotoxicity in HEK293 cells - 16 hour (AID 1224888); note: nearly all actives have a fitted effect of over 35% in size
How it was run: as §4

[11] = A CellTox Green Cytotoxicity Assay to monitor cytotoxicity in HepG2 cells - 8 hour (AID 1224890); note: nearly all actives have a fitted effect of over 45% in size
How it was run: as §2

[12] = qHTS assay to identify small molecule antagonists of the estrogen receptor alpha (ER-alpha) signaling pathway using the BG1 cell line in the presence of 0.1 nM 17-beta-estradiol - cell viability counter screen (AID 1259241); note: nearly all actives have a fitted effect of over 40% in size
How it was run: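 Live-cell protease activity (CellTiter-Fluor fluorescence, 30 min) was read in the same wells after VM7Luc4E2 cells had been exposed to compounds with 0.1 nM 17beta-estradiol for 22 hr at 37C.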

[13] = qHTS assay to identify small molecule antagonists of the androgen receptor (AR) signaling pathway using the MDA cell line in the presence of 0.5 nM R1881 - cell viability counter screen (AID 1259242); note: nearly all actives have a fitted effect of over 45% in size
How it was run: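 Human breast carcinoma MDA-kb2 cells, cultured without CO2, receive compounds alongside 0.5 nM (final) R1881 agonist. After 16 hr at 37C, viability is taken as live-cell protease signal.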

[14] = qHTS assay to identify small molecule phospholipidosis (PLD) inducers (AID 1259344; active = well fitted curve in the direction sought with a large enough effect; an effect the other way counts as inactive or inconclusive)
How it was run: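 Cells (HepG2, 900 per well) attach for 4 h, receive LipidTOX Red and compound together, incubate 24 h at 37 C, are fixed 30 min with paraformaldehyde/Hoechst, then imaged at one site per well.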

[15] = qHTS assay to identify small molecule HDAC inhibitors (AID 1259364)
How it was run: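 After a 2 hr compound incubation (37C, 5% CO2), HCT-116 cells seeded at 1,500/well the day before received HDAC-Glo reagent; signal read as luminescence after 30 min at room temperature.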

[16] = qHTS assay to identify small molecule HDAC inhibitors - cell viability counter screen (AID 1259365); note: series mostly up to about 92 µM; nearly all actives have a fitted effect of over 50% in size
How it was run: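 HCT-116 (wild type), 1,500 cells/well, overnight 37C/5% CO2; compound in DMSO 2hr; CellTiter-Glo 30min RT; luminescence read.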

[17] = A CellTox Green Cytotoxicity Assay to monitor cytotoxicity in HepG2 cells - 40 hour (AID 1224879); note: nearly all actives have a fitted effect of over 40% in size; note: potency is the fitted concentration of half-maximal effect
How it was run: as §2

[18] = target: Estrogen receptor (Homo sapiens) (UniProt P03372); experiment: qHTS assay to identify small molecule antagonists of the estrogen receptor alpha (ER-alpha) signaling pathway using the BG1 cell line in the presence of 0.1 nM 17-beta-estradiol (AID 1259244); note: nearly all actives have a fitted effect of over 50% in size
Sequence of Estrogen receptor (Homo sapiens) (P03372 whole entry, looked up): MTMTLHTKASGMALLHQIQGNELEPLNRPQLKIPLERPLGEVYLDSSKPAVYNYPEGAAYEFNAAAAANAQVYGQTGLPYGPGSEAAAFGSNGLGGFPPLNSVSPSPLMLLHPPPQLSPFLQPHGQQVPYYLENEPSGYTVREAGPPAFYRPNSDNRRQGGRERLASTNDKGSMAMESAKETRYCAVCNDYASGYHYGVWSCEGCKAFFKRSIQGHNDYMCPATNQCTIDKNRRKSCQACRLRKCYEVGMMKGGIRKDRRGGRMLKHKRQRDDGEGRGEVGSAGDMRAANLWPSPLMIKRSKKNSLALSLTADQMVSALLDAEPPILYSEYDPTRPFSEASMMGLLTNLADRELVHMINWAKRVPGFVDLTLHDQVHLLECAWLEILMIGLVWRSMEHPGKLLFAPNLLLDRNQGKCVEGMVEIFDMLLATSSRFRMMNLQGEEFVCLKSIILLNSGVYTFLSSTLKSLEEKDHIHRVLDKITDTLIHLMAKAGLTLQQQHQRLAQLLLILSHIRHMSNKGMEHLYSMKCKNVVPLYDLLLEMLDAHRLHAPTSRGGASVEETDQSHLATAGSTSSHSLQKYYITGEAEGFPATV
How it was run: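 Seeding of stripped-serum-adapted VM7Luc4E2 cells, 24 h attachment, compound transfer, then 0.1 nM final 17beta-estradiol; after 22 h incubation, ONE-Glo reagent and luminescence reading.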

[19] = qHTS RealTime-Glo MT Cell Viability Assay in HepG2 cells - 0 hour (AID 1224889); note: nearly all actives have a fitted effect of over 50% in size
How it was run: as §1

[20] = A CellTox Green Cytotoxicity Assay to monitor cytotoxicity in HepG2 cells - 32 hour (AID 1224883); note: nearly all actives have a fitted effect of over 50% in size
How it was run: as §2
% is set by controls: 0 for no effect and ±100 for the full control effect.

O=C(CN1CCN(Cc2ccc3c(c2)OCO3)CC1)N1c2ccccc2Sc2ccccc21
inactive: outcome [1] | Potency [2] | outcome [3] | Potency [4] | Potency [5] | Potency [6] | outcome [7] | Potency [8] | Potency [9] | Potency [10] | Potency [11] | Potency [12] | Potency [13] | outcome [14] | Potency [15] | outcome [16]

NS(=O)(=O)c1ccc(Cl)c(S(N)(=O)=O)c1
inactive: outcome [1] | Potency [2] | Potency [17] | Potency [4] | Potency [5] | outcome [7] | Potency [8] | Potency [9] | Potency [10] | Potency [11] | Potency [12] | Potency [13] | Potency [18] | outcome [14] | Potency [15] | outcome [16]

Cc1ccccc1C(=O)N1CC/C(=N\OS(=O)(=O)O)c2ccc(Cl)cc21
inactive: outcome [1] | Potency [4] | outcome [7] | Potency [8] | Potency [9] | Potency [10] | Potency [19] | Potency [12] | Potency [13] | Potency [18] | PLD induction [14] -2.19% [at 7.66 µM] | Potency [15] | outcome [16]
active: Potency [2] 26.8 µM | Potency [17] 23.9 µM

CC(=O)OCCCc1ccccc1
inactive: outcome [1] | Potency [2] | Potency [17] | Potency [5] | Potency [20] | Potency [6] | outcome [7] | Potency [8] | Potency [9] | Potency [10] | Potency [11] | Potency [12] | Potency [13] | Potency [15] | outcome [16]

CC(C)CCO
inactive: Potency [2] | Potency [17] | outcome [3] | Potency [4] | Potency [5] | Potency [20] | Potency [6] | Potency [8] | Potency [9] | Potency [10] | Potency [11] | Potency [12] | Potency [13] | Potency [18] | Potency [15] | outcome [16]
